Screens (PubChem BioAssay)
Only some compounds are listed: those with a hit (about 5.2% of all), similar ones and a draw of the others.
GRIN3A LBD mod: modulates the human NR3A ligand-binding domain | 340,000 tested, 2.5% active | Tm shift relative to glycine control, % at 25 µM | NR3A LBD differential scanning fluorimetry, Tm shift; 0% = protein alone, 100% = glycine-bound protein;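 active = melting temperature shift of at least 10% of the positive control shift, at one fixed dose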
Vif inh: blocks HIV Vif function | HEK293T cells, Vif self-association by quenched fluorescence, imaging, 24 h | 340,000 tested, 0.35% active | inhibition, % at 7.49 µM; in the data active = inhibition above about 50%, passing the limit was not always enough
NadD block: blocks S. aureus nicotinate mononucleotide adenylyltransferase; purified NadD enzyme, colorimetric absorbance read-out; inhibition, % at 20 µM; 360,000 tested, 0.78% active; in the data active = inhibition above about 26%
SMARCA2 activ: increases SMARCA2 function in MMTV reporter cells | AID 652017 | 370,000 tested, 1% active | MG213 cells, MMTV-luciferase reporter, dexamethasone, overnight | activation, % at 9.1 µM; in the data active = activation above about 7.8%;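 note: 0% = vehicle wells and 100% = reference activator wells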
SKN-1 inh: inhibitors of C. elegans SKN-1; C. elegans VP596 Pgst-4::GFP/RFP ratio, acrylamide-induced, 24 h; inhibition, % at 21.8 µM; 360,000 tested, 0.49% active;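 active = interference check ratio from 0.5 to 1.5 plus GFP to RFP signal ratio inhibition reaching or exceeding a fixed threshold, cut at about 30% in these data, passing the limit was not always enough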
esBAF inh: inhibitors of esBAF chromatin remodeling in mouse ES cells; Bmi1-luciferase knock-in reporter, 24 h; 100% = twice the neutral-well signal; reporter increase, % at 12.5 µM; 350,000 tested, 2% active; AID 602393; in the data active = activation above about 40%;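 note: 0% = median of the plate's neutral control wells and 100% = double that signal; a rise in the Bmi1 reporter signal indicates esBAF inhibition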
Numbers without * were called inactive; nt = no result given.

SMILES | GRIN3A LBD mod | Vif inh | NadD block | SMARCA2 activ | SKN-1 inh | esBAF inh
Cc1cc(/C=C2\C(=N)N3C(SCc4ccccc4)=NSC3=NC2=O)c(C)n1Cc1ccccc1 | 14.0* | 93.4* | 30.8* | -2.3 | 5.0 | 1.5
Cc1ccc(NC(=O)CN2C(=O)S/C(=C/c3ccc(-c4cccc(C(=O)O)c4)o3)C2=O)cc1 | -0.2 | 9.9 | 20.9 | -2.0 | 1.7 | nt
CCCOC(=O)c1ccc(-c2ccc(C=O)o2)cc1 | 5.6 | 13.4 | 0.4 | 4.9 | -21.9 | 75.5*
COc1ccc(C2=CC(=O)CC(c3ccc(OC)cc3)C2)cc1 (stereo unspecified) | -0.2 | -8.2 | -5.9 | -1.2 | 0.0 | 12.2
Cc1ccc(NC(=O)COc2ccccc2C=O)cc1Cl | -4.9 | 10.5 | -0.7 | 4.6 | 14.7 | 46.8*
CC(=O)N1CCC(C(=O)Nc2ccc3c(c2)CCC3)CC1 | 1.1 | -5.9 | -1.9 | -1.6 | -3.1 | nt
Cn1c(=O)[nH]c(=O)c2c1nc(NCc1ccccc1)n2CC(O)c1ccccc1 (stereo unspecified) | 11.0* | 21.4 | -5.4 | -0.7 | -8.4 | 0.8
COc1ccccc1NC(=O)N[C@H]1CC[C@@H](CCNS(=O)(=O)c2ccc(F)cc2)O[C@H]1CO | nt | nt | nt | nt | nt | 0.9
O=C(Nc1nnc(Cc2ccc(F)cc2)s1)Nc1ccccc1F | 1.9 | 0.1 | 4.7 | -0.5 | -14.1 | 8.1
CC=Cc1ccc2n(c1=O)C[C@H]1[C@H](CO)[C@@H](C(=O)NCC3CC3)[C@@H]2N1Cc1ccncc1 (mixture of isomers) | nt | nt | nt | nt | nt | 1.0
O=C(c1ccccc1)c1ccc2cc(O)ccc2c1 | -7.6 | -11.8 | -5.6 | 1.1 | 10.3 | 55.1*
Cc1noc(C)c1NC(=O)N(C)C[C@H]1OCCCC[C@@H](C)Oc2ccc(NS(=O)(=O)c3cn(C)cn3)cc2C(=O)N([C@H](C)CO)C[C@H]1C | nt | nt | nt | nt | nt | -1.2
COc1cc2nc(Nc3cccc(F)c3)nc(N)c2cc1OC | 17.4* | -5.6 | -14.8 | 1.3 | 4.1 | 7.6
Cc1c(-c2csc(N)n2)c2ccccc2n1C | -0.6 | 13.5 | 10.0 | -2.1 | 36.7* | -0.6
COc1ccc(/C=C/C(=O)NC(=S)Nc2ccccc2C(=O)NC2CCCCC2)cc1 | 28.4* | 1.3 | 4.1 | 1.8 | -2.0 | nt
CC1C(=O)C(C)C(c2cc(Cl)ccc2O)NC1c1cc(Cl)ccc1O (stereo unspecified) | 26.8* | -5.1 | -8.5 | -2.1 | -8.3 | -1.1
O=C(N/C(=C/c1ccc(Cl)cc1)c1nc2ccccc2[nH]1)c1ccco1 | 0.1 | 5.9 | -3.5 | 0.6 | 0.8 | nt
O=C(CN1c2ccccc2Sc2ccccc21)NNC(=O)Nc1ccc(Cl)c(Cl)c1 | 15.8* | -3.1 | 23.7 | -3.7 | 5.3 | 3.1
CCC(=O)Nc1ccc(NC(=O)/C=C/c2ccc(Cl)cc2)cc1 | 19.6* | 7.7 | -1.3 | -0.5 | -2.4 | 14.0
c1ccc(Oc2cc(-n3cncn3)ncn2)cc1 | -5.0 | -1.9 | -3.1 | 4.5 | 12.3 | nt
COc1ccc(NC(=O)N(C)C[C@@H]2Oc3ccc(NC(=O)Nc4ccccc4)cc3CC(=O)N([C@@H](C)CO)C[C@@H]2C)cc1 | nt | nt | nt | nt | nt | 0.9
O=C(CCN1CCCCC1)N[C@H]1CC[C@@H](CCNS(=O)(=O)c2ccc(Cl)cc2)O[C@H]1CO | nt | nt | nt | nt | nt | -1.7
COc1cc(/C=C(/C(=O)c2cccs2)c2nc3ccccc3[nH]2)cc(OC)c1O | -3.1 | 25.8 | 6.6 | 4.5 | -1.1 | 100.9*
COc1ccc(CCN2C(=O)c3[nH]nc(-c4ccccc4O)c3C2c2cccc(Cl)c2)cc1 (stereo unspecified) | 15.2* | -18.2 | 25.9 | -0.6 | -2.0 | 16.6
CC1(C)CC(=O)C(/C=N/n2cnc3ccccc3c2=O)=C(O)C1 | -2.2 | 0.1 | -0.9 | -1.5 | -9.0 | 48.8*
SMILES | GRIN3A LBD mod | Vif inh | NadD block | SMARCA2 activ | SKN-1 inh | esBAF inh
Cc1ccc(OC(=O)c2ccc(Cl)c([N+](=O)[O-])c2)cn1 | -1.1 | -7.7 | -1.3 | -0.2 | -6.9 | -0.9
COc1ccc(C(=O)Nc2cccc3ccccc23)cc1 | -2.6 | -3.5 | 1.4 | 1.1 | 9.3 | 51.9*
CSc1ccc(/C=N/Nc2ccc(Cl)c(C(=O)O)c2)cc1 | -10.7 | 0.3 | -2.4 | 7.9* | 0.7 | nt
Oc1ccc(Nc2ncnc3c2oc2ccccc23)cc1 | 16.4* | -3.9 | -2.1 | 2.7 | 17.2 | 20.0
CC(C)(C)CC(=O)Nc1nnc(C(F)(F)F)s1 | 3.1 | -11.5 | -1.0 | -5.2 | -4.5 | -2.8
O=C(CN1C(=O)S/C(=C\C=C\c2ccccc2)C1=O)Nc1ccc(O)cc1 | 14.9* | -1.3 | 5.2 | 6.8 | -2.4 | nt
N#Cc1ccccc1NC(=O)COC(=O)c1ccc2c(c1)OCCO2 | -1.9 | 8.2 | -2.6 | 3.1 | -1.8 | 5.2
O=C(C[C@@H]1CC[C@@H](NC(=O)c2cccnc2)[C@H](CO)O1)NCc1ccc(Cl)c(Cl)c1 | nt | nt | nt | nt | nt | -3.5
O=C(NCc1ccco1)c1cc(-c2ccccc2)on1 | 10.5* | -3.7 | 0.7 | 0.0 | 13.5 | 104.6*
Cc1ccc(NC(=S)NNC(=S)Nc2ccc(C)cc2)cc1 | 30.1* | -3.8 | 3.4 | -1.3 | -7.7 | nt
COc1ccc(CCNC(=O)c2sc3cc(C)ccc3c2Cl)cc1 | 12.4* | 6.5 | 11.6 | 0.4 | 12.5 | -1.4
N#C/C(=N/O)c1nc(-c2ccc(F)cc2)cs1 | -8.3 | -0.2 | -6.0 | -0.2 | 5.3 | nt
Nc1ccc(Cc2nc3c(ccc4ccccc43)[nH]2)cc1 | -1.1 | 4.4 | 11.1 | 0.6 | 12.3 | 87.1*
COc1ccc(C(=O)Nc2ccc(NC(=O)c3cccs3)c(OC)c2)cc1Cl | 33.2* | -1.7 | 4.5 | -2.2 | 1.3 | 8.9
COc1ccc(N2C(=O)CC(N(CCc3ccc(OC)c(OC)c3)C(=S)Nc3ccccc3)C2=O)cc1 (stereo unspecified) | 8.6 | nt | -5.0 | -5.1 | 1.3 | 2.8
CCC(CC)C1=NN2C(=N)/C(=C\c3cc(C)n(-c4cccc(C)c4)c3C)C(=O)N=C2S1 | 5.0 | 3.9 | 41.3* | 3.3 | 3.4 | -3.8
CC(=O)/C(N)=N/Nc1cccc(Cl)c1 | 20.3* | -2.4 | 7.2 | 1.4 | 9.8 | nt
CCN(CC)c1ccc(/C=C2\C(=O)c3ccc(C(=O)O)cc3C2=O)cc1 | 5.4 | 0.2 | 8.0 | -1.4 | 36.3* | nt
COc1ccc(CN(C)C[C@H]2OCCCC[C@@H](C)Oc3ccc(NC(=O)C4CCCCC4)cc3C(=O)N([C@@H](C)CO)C[C@@H]2C)cc1 | nt | nt | nt | nt | nt | -2.1
COc1ccc(-c2ccc3oc(-c4ccsc4)cc3c2)cc1 | -0.8 | -3.2 | -6.7 | 0.5 | 4.0 | 63.7*
O=C(C[C@@H]1CC[C@H]2[C@@H](COC[C@H](O)CN2Cc2nccs2)O1)NCc1ccc(Cl)cc1 | nt | nt | nt | nt | nt | -5.6
C[C@@H]1CN([C@H](C)CO)C(=O)Cc2cc(NC(=O)CCC(F)(F)F)ccc2O[C@H]1CN(C)S(=O)(=O)c1ccc(Cl)cc1 | nt | nt | nt | nt | nt | 2.4
Cc1cc2oc(=O)cc(CN3CCC(C)CC3)c2cc1C | 1.2 | -9.8 | 1.3 | 0.9 | -3.8 | 41.4*
C[C@H](CO)N1C[C@H](C)[C@@H](CN(C)Cc2ccc3c(c2)OCO3)Oc2ccc(NC(=O)Cc3cn(C)c4ccccc34)cc2C1=O | nt | nt | nt | nt | nt | 0.9
COc1ccc(-c2csc3ncnc(N4CCN(S(=O)(=O)c5ccc(Cl)s5)CC4)c23)cc1 | 11.5* | 0.6 | 13.2 | -3.4 | 1.0 | nt
